Consider 43 molecules from PubChem BioAssay AID1508622 (National Center for Advancing Translational Sciences (NCATS), 2021).

This experiment can be described thus: Confirmatory qHTS for Identification of Small Molecule Activators of Huntingtin-Antisense Promoter Activity. In a few lines: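 Plated reporter HEK293 cells (24 h) received library compounds at up to 57.5 uM final or 50 uM PTC124, incubated 24 h at 37C; firefly luciferase luminescence was then recorded with Dual-Glo reagent.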

The source made the active and inactive calls. A call without a number means that no potency is given here. Calls come from the whole dose curve; as a rule, active = well fitted activation curve with a large enough effect; inconclusive = small, poorly fitted or top-dose-only effect; inactive = no such curve, though single readings can be large or run the other way.
Potency is the fitted concentration of half-maximal effect.

In the case of `CCOc1cccc(NC(=O)c2ccc(F)c(S(=O)(=O)N(CC)c3cccc(C)c3)c2)c1`, the Potency entry is “inactive”.

On to `COc1ccc(NC(=O)CSc2nc(-c3cccs3)cc(C(F)(F)F)n2)cc1OC`, for which the Potency result is “inactive”.

Consider `CCOc1ccc(CCNC(=O)c2cccc(-n3c(C)nc4cccnc43)c2)cc1`, for which the Potency result is “inactive”.

With `Cn1c(=O)n(C)c2cc(NS(=O)(=O)c3ccc(C(C)(C)C)cc3)c(NCc3ccccc3)cc21`, the Potency result is “inactive”.

Turning to `COc1ccc(Br)cc1CNC(=O)CSc1n[nH]c(-c2ccccc2)n1`, the Potency entry was “inactive”.

`O=C(NCC(c1cccnc1)N1CCN(Cc2ccccc2)CC1)C(=O)Nc1ccc(Cl)cc1` (stereo not drawn): the Potency result was “inactive”.

As to `CCCCOc1cccc(C(=O)N(Cc2ccc(C)o2)c2ccccn2)c1`, the Potency entry is “inactive”.

Regarding `Cc1ccc(-c2nc3sc(CCNS(=O)(=O)c4cc(F)ccc4F)c(C)n3n2)cc1`, the Potency result is “inactive”.

Consider `COc1cccc(C(=O)Nc2nc(-c3nnn(-c4cccc(Cl)c4C)c3C)ns2)c1`, for which the Potency entry is “inactive”.

For the molecule `CCc1cccc(NC(=O)CSc2nc3ccsc3c(=O)n2CC)c1`, the Potency result is “inactive”.

Take `CCOc1ccc(NC(=O)c2c(Nc3ccccc3C)sc(C(=O)c3ccccc3)c2N)cc1`: the Potency result is “inactive”.

For the molecule `COc1ccc(Cn2c(SCc3ccc(C(=O)NC4CCCC4)cc3)nc3ccncc32)cc1`, the Potency entry is “inactive”.

As for `Cc1ccc(CNC(=O)c2c(Nc3c(C)cccc3C)sc(C(=O)c3ccccc3)c2N)cc1`, the Potency entry is “inactive”.

Take `O=C(O)c1cc(-n2c(/C=C\c3ccc(F)cc3)nc3ccccc3c2=O)ccc1Cl`: the Potency result is “inactive”.

As to `CCOc1ccc(C(=O)Nc2ccc(-n3nncc3-c3ccc(OC)cc3)cc2)cc1`, the Potency result is “inactive”.

As to `CN(C)CCNC(=O)C1CCN(Cc2cc3ccccc3n2Cc2ccccc2)CC1`, the Potency result is “inactive”.

Turning to `CSc1cccc(NC(=O)C2CCN(S(=O)(=O)c3ccc4[nH]c5c(c4c3)CCCCC5)CC2)c1`, the Potency result was “inactive”.

`CCOc1ccc(CCNC(=O)c2ccc(CS(=O)(=O)Cc3ccccc3Cl)o2)cc1OCC`: the Potency result was “inactive”.

As to `Cc1ccc(CSc2ncc(Cl)c(C(=O)NCCc3ccc(S(N)(=O)=O)cc3)n2)cc1`, the Potency entry was “inactive”.

As for `CN(C)C(=O)COC(=O)Cc1ccc(OC(=O)c2ccc(N=C(N)N)cc2)cc1`, the Potency entry is “inactive”.

Turning to `COc1ccc(OC)c(CCNC(=O)c2cnn(-c3ccc(C)cc3C)c2C2CCN(C(=O)OC(C)(C)C)CC2)c1`, the Potency entry was “inactive”.

As for `O=C(CCCn1ccc2cc(S(=O)(=O)N3CCCC3)ccc21)NCc1ccc(Cl)cc1`, the Potency result was “inactive”.

`CCCCN(C)S(=O)(=O)c1cc(-c2cc(C)no2)ccc1C`: the Potency entry is “inactive”.

Regarding `COc1cc2ccccc2cc1C(=O)N1CCN(c2nc3ccc(F)cc3s2)CC1`, the Potency result was “inactive”.

Consider `CCc1nnc(NC(=O)c2nc(S(=O)(=O)Cc3cccc(C)c3)ncc2Cl)s1`, for which the Potency result is “inactive”.

On to `COc1ccc(CCNC(=O)c2ccc3c(c2)CCN3S(=O)(=O)c2ccc(Cl)cc2)cc1`, for which the Potency result is “inactive”.

As for `CCCOc1ccc(C2c3c(-c4ccccc4O)n[nH]c3C(=O)N2CCCOCC)cc1OCC` (stereo not drawn), the Potency result is “inactive”.

With `CCOCCCNC(=O)Nc1cc(C(=O)NCc2ccc(C(C)C)cc2)ccc1N1CCCC1`, the Potency result is “inactive”.

In the case of `Cn1c(COc2ccccc2C(C)(C)C)nc2ccccc21`, the Potency result was “inactive”.

Consider `CCOc1ccc(/C=C/c2nc(C#N)c(NCc3ccccc3)o2)cc1`, for which the Potency entry is “inactive”.

Consider `Cc1ccc(C)c(-n2nnc(C(=O)Nc3ccc(Br)cc3)c2C)c1`, for which the Potency result was “inactive”.

As for `COc1cc(NC(=O)Cn2c(=O)oc3cc(S(=O)(=O)N4CCCCCC4)ccc32)cc(OC)c1`, the Potency entry is “inactive”.

Turning to `COc1ccc(-c2noc(N3CCN(c4ccc(C)cc4)C(C)C3)n2)cc1OC` (stereo not drawn), the Potency result is “inactive”.

Consider `CCSc1ncc(Cl)c(C(=O)Nc2ccc(S(=O)(=O)N3CCC(C)CC3)cc2)n1`, for which the Potency result is “inactive”.

With `Cc1ccccc1CN1c2ccccc2-c2nc(SCC(=O)Nc3cc(F)ccc3F)ncc2S1(=O)=O`, the Potency result is “inactive”.

Take `CCN(CCCNC(=O)CSc1cc(=O)n(CC)c2ccccc12)c1cccc(C)c1`: the Potency entry was “inactive”.

As for `CC(C)(C)C(=O)NCCc1nc2ccccc2n1CCCCOc1ccc(Cl)cc1`, the Potency result is “inactive”.

Regarding `O=C(c1ccc2c(c1)N(Cc1ccccc1)C(=O)c1ccccc1S2(=O)=O)N1CCCCCC1`, the Potency entry was “inactive”.

On to `COc1ccccc1C(=O)NCCSc1c(C)[nH]c2ccccc12`, for which the Potency result was “inactive”.

`Cc1ccc(C)c(OCCCC(C)(C)C(=O)O)c1`: the Potency entry is “inactive”.

`CCc1ccc(NC(=O)c2cc(S(=O)(=O)N3CCCCCC3)ccc2F)cc1`: the Potency entry was “inactive”.

As for `COc1ccc(OC)c(-c2nnc3ccc(-c4ccc(OC)c(O[C@@H]5CCOC5)c4)nn23)c1`, the Potency entry was “inactive”.

On to `Cc1cc(C)cc(NC(=O)Nc2cccs2)c1`, for which the Potency is 3.38 µM (active).
